# Measurements from PubChem BioAssay (NCI).
# This is part of a sample that, as a whole, favours compounds with a hit. Of some 83,000 tested, about 20% had one in any assay.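 Assay: single dose, 48 h. Readout: percent growth (0 = no net growth; negative = cell death). Active: <10.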 Values without a mark were called inactive. The source made the active and inactive calls.
# Tested on: UACC-257 melanoma
# Assay: NCI-60 one-dose screen, 48 h (100 = growth as untreated, 0 = no growth, -100 = all killed)
# Details: 10 µM unless noted
row,SMILES,growth
1,COc1cc2nc(Cl)nc(Nc3cccc(C4=Nc5c(N)nc(N)nc5NC(c5ccccc5)C4)c3)c2cc1OC (stereo not drawn),108%
2,C#C[C@]1(O)CC[C@H]2[C@@H]3CC=C4c5sc(-c6ccc7c(c6)OCO7)nc5CC[C@]4(C)[C@H]3CC[C@@]21C,17.7%
3,CCO/C=N/C1=C(C#N)C(c2ccc(F)cc2)c2sc3c(C)cccc3c2O1 (stereo not drawn),69%
4,COc1ccc(/C=C(\C#N)C(=O)N2c3ccccc3Sc3ccc(SC)cc32)cc1F,93.1%
5,NC(N)=Nc1ccc(Oc2cccc(Nc3ccc(Cl)c(C(F)(F)F)c3)c2)cc1,27.6%
6,COc1ccccc1-n1cc(C#N)c(N)c1C(=O)c1ccc(Br)cc1,72.5%
7,Cc1cccc(/C=C/C(=O)Nc2ncc(Cc3cccc(C)c3)s2)c1,38.3%
8,C=C(C=O)[C@@H]1CC[C@]2(C)[C@H](CC=C3[C@H]4[C@@H](C)[C@H](C)CC[C@]4(C(=O)OC)CC[C@]32C)[C@@]1(C)CCC#N,-20.3% (active)
9,NC(N)=Nc1ccc(Oc2cccc(Nc3ccc(Br)c(C(F)(F)F)c3)c2)cc1,0.206% (active)
10,Nc1nc(N)c2c(n1)NC(c1ccc(C(F)(F)F)cc1)CC(c1ccc(Nc3nc(NCCO)nc(N4CCOCC4)n3)cc1)=N2 (stereo not drawn),80.2%
11,COc1ccccc1-n1cc(C#N)c(N)c1C(=O)c1ccc(C)cc1,78.3%
12,O=C(CCn1c[n+](CC(=O)c2ccc(F)cc2)c2ccccc21)Nc1cccc2cccnc12,47.6%
13,C#CCn1cccc1CNc1ccc(OC)cc1,23.6%
14,NC(N)=Nc1ccc(Oc2cccc(Oc3ccc(Cl)c(C(F)(F)F)c3)c2)cn1,-56% (active)
15,CCn1c2ccccc2c2cc(-n3nncc3-c3ccccc3)ccc21,85.4%
16,COc1ccc(COc2ccc(/C=C3\C(=O)Nc4ccccc43)cc2OC)cc1,116%
17,O=C(CCn1cc[n+](CC(=O)c2ccc(-c3ccccc3)cc2)c1)Nc1cccc2cccnc12,40.9%
18,C[C@@H]1C[C@H]2C(=O)O[C@@H](C)C(NC(=O)[C@H](Cc3cc(F)cc(F)c3)NC(=O)Nc3ccc(C4CC4)cc3F)C(=O)N3CCC[C@H]3C(=O)N3CCCC[C@H]3C(=O)N[C@@H](CO)C(=O)N2C1 (stereo partly drawn),11.5%
19,CCOC(=O)c1c(Nc2ccccc2)nn2c(-c3ccccc3)ccnc12,112%

row,SMILES,growth
1,C#C[C@]1(O)CC[C@H]2[C@@H]3CC=C4c5sc(-c6cccc(O)c6)nc5CC[C@]4(C)[C@H]3CC[C@@]21C,-42.6% (active)
2,C#C[C@]1(O)CC[C@H]2[C@@H]3CC=C4c5sc(-c6ccc(C)cc6)nc5CC[C@]4(C)[C@H]3CC[C@@]21C,-17.9% (active)
3,NS(=O)(=O)c1ccc(-n2cc(-c3cccc(NC(=O)c4ccc(N5CCOCC5)c(C(F)(F)F)c4)c3)nn2)cc1,82.5%
4,CCO/C=N/C1=C(C#N)C(c2ccc(OC)cc2)c2sc3c(CC)cccc3c2O1 (stereo not drawn),73.8%
5,O=C(CN1CCN(c2cc(=O)[nH]c3ccc(F)cc23)CC1)Nc1ccc(Cl)cc1,65%
6,COc1cc2nc(Cl)nc(Nc3cccc(C4=Nc5c(N)nc(N)nc5NC(c5ccc6c(c5)OCO6)C4)c3)c2cc1OC (stereo not drawn),105%
7,CC1(C)NCCC[C@]2(C)[C@H]3C/C(=N\O)C4[C@@H]5C[C@@](C)(CO)CC[C@]5(C)CC[C@@]4(C)[C@]3(C)CC[C@@H]12 (stereo partly drawn),102%
8,C#Cc1nc(/C=C/C(=O)c2nccn2C)cs1,-19% (active)
9,COc1cc2nc(Cl)nc(Nc3cccc(C4=Nc5c(N)nc(N)nc5NC(c5ccc(Cl)cc5)C4)c3)c2cc1OC (stereo not drawn),87.3%
10,CC(C)(C)c1ccc(C(=O)Nc2sc3c(c2C(N)=O)CCC(O)C3)cc1 (stereo not drawn),36.8%
11,COc1ccc(-c2nc3cccc(O)c3c(=O)n2Cc2ccccc2)cc1COc1ccc(NC(C)=O)cc1,67.2% [3 µM]
12,N#Cc1cn(Cc2ccc(Cl)cc2Cl)c(C(=O)c2ccc(Br)cc2)c1N,92.1%
13,O=C(CCn1c[n+](CC(=O)c2ccc(-c3ccccc3)cc2)c2ccccc21)Nc1cccc2cccnc12,23.6%
14,Cc1ccc(-c2nnc(SCc3ccc(O)c4ncccc34)o2)cc1,9.75% (active)
15,Cc1ccc(S(=O)(=O)N(CC[C@@H]2C[C@H]2c2cc3ccccc3o2)S(=O)(=O)c2ccc(C)cc2)cc1,84.9%
16,COc1ccc(Cn2cc3c(c2-c2cc(OC)c(OC)c(OC)c2)CCc2c(CN4CCCC4)noc2-3)cc1,77%
17,Cc1nn(-c2ccccc2)c2ncnc(N/N=C/c3cccc(O)c3)c12,62.8%
18,COc1ccc(C2CC(c3ccc(Nc4nc(NCCO)nc(N5CCOCC5)n4)cc3)=Nc3c(N)nc(N)nc3N2)cc1 (stereo not drawn),109%
19,O=C(CN1CCN(c2cc(=O)n(-c3ccccc3)c3ccccc23)CC1)Nc1ccc(F)cc1,49.7%
